Screening data from PubChem.
miR122 inh = blocks miR-122 activity in Huh7 sensor cells; AID 602342; hit rate 0.3% among 340,000; Huh7 miR-122 Renilla luciferase sensor, 48 h; neutral wells = 0, positive control = 100; activation (reporter increase), % at 12.5 µM;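 active = mean replicate activation score at least 90 and every replicate individually at or above 90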;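 note: higher luciferase means less miR-122 activity so hits act as miR-122 inhibitors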
PvdQ inh = blocks Pseudomonas aeruginosa PvdQ acylase activity; purified PvdQ acylase, fluorescence plate reader; AID 488965; inhibition, % at 10 µM; hit rate 0.063% among 340,000; in the data active = inhibition above about 30%, passing the limit was not always enough;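 note: 0% = vehicle neutral wells and 100% = reference inhibitor wells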
PGC1a acetyl inh = PGC1a acetylation modulation, inhibitor mode | U2OS PGC1a acetylation, AlphaScreen anti-acetyl-lysine; with virally co-expressed GCN5 acetyltransferase | inhibition, % at 15.6 µM | hit rate 0.17% among 350,000 | AID 651687;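 active = every replicate shows inhibition of at least 40%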;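 note: 0% = neutral control wells and 100% = positive control wells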
Statin myotox sup = protects C2C12 myotubes from simvastatin toxicity; hit rate 0.78% among 330,000; rescue of ATP level, % at 7.49 µM; AID 602340; ATP luminescence, 48 h; scaled: DMSO 0, geranylgeraniol control 100;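 active = mean ATP rescue above about 67%, or every replicate alone reaching that limit, limit read from the data, passing the limit was not always enough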;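 note: myotubes were challenged with 10 µM simvastatin during compound exposure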
DENV2 CPE = inhibitors of DENV2 cytopathic effect | CPE inhibition, % at 9.99 µM | AID 651640 | hit rate 1.7% among 350,000 | DENV2-infected cells, cytopathic effect rescue, plate reader; in the data active = CPE inhibition above about 20%, passing the limit was not always enough; tested in BHK-21 cells;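 note: 0% = median of neutral control wells and 100% = median of positive control wells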
An asterisk follows results filed as active; u = inconclusive; x = no result given; [ ] = remark or other dose. Rows were chosen to be rich in hits. Some 2.2% of all compounds tested hit in one or more screens of this group.

SMILES | miR122 inh | PvdQ inh | PGC1a acetyl inh | Statin myotox sup | DENV2 CPE
C=CC(=O)N1C/C(=C/c2ccc(Cl)cc2)C(=O)/C(=C\c2ccc(Cl)cc2)C1 | x | -4.4 | x | x | -11.5
Cc1cccc(NS(=O)(=O)c2cc3c4c(c2)CCC(=O)N4CCC3)c1 | 181.3* | 7.1 | 11.3 | -12.6 | -2.0
Cc1noc(C)c1NC(=O)N(C)C[C@@H]1Oc2ccc(NC(=O)CCN3CCOCC3)cc2C(=O)N([C@H](C)CO)C[C@@H]1C | -2.4[16.7 µM] | x | 0.3 | x | 5.3
COc1ccc2c3c([nH]c2c1)[C@@H](CO)N(C(C)=O)CC31CCN(C(=O)Nc2c(C)noc2C)CC1 | x | x | 13.3 | x | 20.8*
COC(=O)C1=C(C)N(Cc2ccccc2)C(=NCC(C)C)N[C@H]1c1cccc(C(F)(F)F)c1 | x | -6.0 | x | -38.3 | x
O=C(c1cccc(Oc2ccccc2)c1)N1CCOCC1 | -2.0 | -12.4 | -0.9 | -3.9 | -3.4
COc1cc(S(=O)(=O)N2CCN(c3ccccc3)CC2)ccc1Cl | -0.4 | -12.7 | -14.0 | 0.3 | 13.1
CN(C)C(=O)c1cccc(-c2ccccc2[C@@H]2[C@@H](C#N)N(C(=O)C3CCCC3)[C@@H]2CO)c1 | x | x | -3.3 | x | 17.0
C[C@H](CO)N1C[C@H](C)[C@@H](CN(C)C)Oc2ccc(NS(=O)(=O)c3ccc(F)cc3)cc2C1=O | -0.6[16.7 µM] | x | -0.2 | -24.1 | 10.1
CCN(C[C@H]1[C@H](c2ccccc2)[C@H](CO)N1C(C)=O)C(=O)NC(C)C | -12.5[16.7 µM] | x | 1.2 | 6.8 | 27.2*
CCCN(C)C[C@H]1OCCCC[C@H](C)Oc2ccc(NC(=O)CCC(F)(F)F)cc2C(=O)N([C@@H](C)CO)C[C@H]1C | -2.5[16.7 µM] | x | 4.0 | 4.4 | x
Cc1noc(C)c1NC(=O)N(C)C[C@H]1Oc2ccc(N(C)C)cc2C(=O)N([C@@H](C)CO)C[C@H]1C | 3.8[16.7 µM] | x | -1.7 | -12.4 | 21.2*
CO[C@H]1CN(C)C(=O)c2ccc(NC(=O)c3ccc(F)cc3)cc2OC[C@H](C)N(C)C[C@H]1C | x | x | 1.4 | -7.6 | x
CC(C)CC#Cc1ccc2c(c1)O[C@H](CN(C)C(=O)Nc1ccccc1F)[C@@H](C)CN([C@@H](C)CO)S2(=O)=O | 107.2*[16.7 µM] | x | -6.0 | -14.8 | -23.4
Cc1c(C(=O)N2CCN(C)CC2)oc2ccc(Br)cc12 | 1.6 | 3.3 | -12.9 | -6.4 | 0.7
C[C@@H]1CN([C@@H](C)CO)C(=O)c2cc(NC(=O)NC3CCCCC3)ccc2O[C@@H]1CN(C)S(=O)(=O)c1ccc(F)cc1 | 28.1[16.7 µM] | x | -2.2 | -12.9 | -4.9
O=C(O)CCC(=O)Nc1nnc(C(F)(F)F)s1 | 0.5 | -14.2 | 1.5 | 114.8* | x
COc1ccc2c3c([nH]c2c1)[C@H](CO)N(C(=O)c1cccc(F)c1)CC31CN(S(=O)(=O)c2cccs2)C1 | x | x | -9.4 | x | u
C[C@@H]1CN([C@@H](C)CO)C(=O)c2cc(NC(=O)CCC(F)(F)F)ccc2O[C@@H]1CN(C)Cc1ccc2c(c1)OCO2 | 5.4[16.7 µM] | x | 4.6 | 3.1 | 29.1*
Cc1noc(C)c1NC(=O)N(C)C[C@@H]1OCCCC[C@H](C)Oc2ccc(NC(=O)NC3CCCCC3)cc2C(=O)N([C@@H](C)CO)C[C@H]1C | 8.2[16.7 µM] | x | -9.2 | x | 43.9*
CC(C)NC(=O)N(C)C[C@@H]1Oc2ccc(NS(C)(=O)=O)cc2CC(=O)N([C@H](C)CO)C[C@@H]1C | 4.5[16.7 µM] | x | -0.4 | 0.1 | 1.3
COc1ccc2nc(C)cc(N/N=C/c3ccc(F)cc3)c2c1 | -23.6 | -11.6 | 93.7* | 13.6 | -27.4
COc1ccc(NC(=O)N(C)C[C@H]2Oc3ccc(NC(=O)Nc4c(C)noc4C)cc3CC(=O)N([C@@H](C)CO)C[C@H]2C)cc1 | -4.6[16.7 µM] | x | -8.6 | 19.8 | -1.8
CN1C(=O)c2cc(NC(=O)NCc3ccccc3)ccc2OC[C@@H]2O[C@@H](CC(=O)NCC3CCCCC3)CC[C@@H]21 | 120.0*[16.7 µM] | x | 0.9 | 56.2 | -1.0
Cc1noc(C)c1S(=O)(=O)N(C)C[C@H]1OCCCC[C@H](C)Oc2ccc(NC(=O)Nc3ccc(F)cc3)cc2C(=O)N([C@@H](C)CO)C[C@@H]1C | -4.9[16.7 µM] | x | -2.2 | x | 72.8*
SMILES | miR122 inh | PvdQ inh | PGC1a acetyl inh | Statin myotox sup | DENV2 CPE
Cc1c(C(=O)N2CCCC2)oc2ccc(Br)cc12 | -6.7 | -13.4 | x | 0.3 | 53.2*
C[C@@H]1CN([C@@H](C)CO)C(=O)c2cc(NC(=O)Nc3ccc(F)cc3)ccc2O[C@@H](C)CCCCO[C@@H]1CN(C)Cc1ccncc1 | 5.4[16.7 µM] | x | 5.9 | -0.3 | 3.3
CC(C)NC(=O)N1CCCCN2[C@H](CO)[C@H](c3ccc(C#CC4CC4)cc3)[C@H]2C1 | 6.1[16.7 µM] | x | 0.4 | -3.1 | 66.2*
O=C(/C=C/c1cc2c(cc1Br)OCO2)NCc1ccc(F)cc1 | -1.9 | -9.7 | -11.5 | -1.0 | x
CCC(C)[C@H]1COCCS(=O)(=O)N1Cc1ccc(Br)cc1 (some centres undefined) | 1.1 | -14.4 | -10.1 | 117.2* | 100.2*
C[C@@H]1CN([C@@H](C)CO)S(=O)(=O)c2ccc(-c3ccncc3)cc2O[C@@H]1CN(C)C(=O)C1CCCCC1 | -6.3[16.7 µM] | x | 15.1 | -7.6 | x
C[C@H](CO)N1C[C@H](C)[C@@H](CN(C)C(=O)NC2CCCCC2)OCCCC[C@H](C)Oc2ccc(NS(=O)(=O)c3cccs3)cc2C1=O | 5.7[16.7 µM] | x | -5.7 | 11.1 | 3.5
CCN(CC)S(=O)(=O)c1ccc(-n2cnnn2)c(C)c1 | 4.4 | -11.1 | 9.1 | 6.5 | x
O=C(Nc1ccccc1)N1CCCCN2[C@H](C1)[C@@H](c1ccc(C#CC3CC3)cc1)[C@@H]2CO | -1.2[16.7 µM] | x | 4.3 | x | -3.1
O=C(Nc1nc2c(s1)CCCC2)c1ccc(Br)o1 | 0.1 | -10.8 | -4.5 | 112.0* | x
C[C@H](O)C#Cc1ccc2c(c1)O[C@H](CN(C)C(=O)C1CCC1)[C@@H](C)CN([C@H](C)CO)S2(=O)=O | 1.5[16.7 µM] | x | 8.2 | 3.2 | -2.3
CO[C@@H]1CN(C)C(=O)c2ccc(NC(C)=O)cc2OC[C@@H](C)N(S(C)(=O)=O)C[C@H]1C | 0.8[16.7 µM] | x | x | 10.7 | 93.9*
O=[N+]([O-])c1cccc2c(S(=O)(=O)N3CCOCC3)cccc12 | x | -1.9 | x | 1.6 | 14.9
C[C@@H]1CCCCO[C@H](CN(C)Cc2ccc(Cl)c(Cl)c2)[C@H](C)CN([C@@H](C)CO)C(=O)c2cc(NS(=O)(=O)c3ccccc3)ccc2O1 | -13.3[16.7 µM] | x | 2.1 | x | 32.4*
CCCNC(=O)N1CCC2(CC1)CN(C(=O)COC)[C@H](CO)c1[nH]c3cc(OC)ccc3c12 | x | x | 4.5 | x | 28.4*
COc1ccc(S(=O)(=O)N(C)C[C@@H]2Oc3ccc(NC(=O)Nc4ccccc4)cc3C(=O)N([C@@H](C)CO)C[C@H]2C)cc1 | -6.7[16.7 µM] | x | 0.1 | -2.9 | 35.4*
Cc1noc(C)c1NC(=O)N(C)C[C@H]1Oc2ccc(NC(=O)Cc3cn(C)c4ccccc34)cc2CC(=O)N([C@@H](C)CO)C[C@@H]1C | 9.7[16.7 µM] | x | 3.0 | -12.9 | -7.1
C=CC[C@]12C=C(OC)C(=O)C(OC)=C1O[C@@H](c1ccc3c(c1)OCO3)[C@H]2C | 3.5 | -1.1 | 1.8 | 2.4 | 30.2*
CCn1c(=N)n(CC(O)COc2ccc(C)cc2)c2ccccc21 (centres undefined) | x | -10.8 | x | x | 1.7
CC[n+]1c(/C=C/N(C)c2ccccc2)oc2ccc(F)cc21 | 335.5* | 11.5 | x | x | x
